High-throughput results: PubChem, National Center for Advancing Translational Sciences (NCATS)
In the library only some 0.92% were active in any assay of this set; here they are far more common.
LmPK inh: qHTS Assay for Inhibitors of Leishmania Mexicana Pyruvate Kinase (LmPK); AID 1721, 2009; 290,000 tested, 0.37% active; Potency, µM (top dose mostly 57.5 µM), actives largely listed as inhibitors; Q27686; purified LmPK, Kinase-Glo ATP luminescence, 1 h
Target sequence (Q27686 whole entry, looked up): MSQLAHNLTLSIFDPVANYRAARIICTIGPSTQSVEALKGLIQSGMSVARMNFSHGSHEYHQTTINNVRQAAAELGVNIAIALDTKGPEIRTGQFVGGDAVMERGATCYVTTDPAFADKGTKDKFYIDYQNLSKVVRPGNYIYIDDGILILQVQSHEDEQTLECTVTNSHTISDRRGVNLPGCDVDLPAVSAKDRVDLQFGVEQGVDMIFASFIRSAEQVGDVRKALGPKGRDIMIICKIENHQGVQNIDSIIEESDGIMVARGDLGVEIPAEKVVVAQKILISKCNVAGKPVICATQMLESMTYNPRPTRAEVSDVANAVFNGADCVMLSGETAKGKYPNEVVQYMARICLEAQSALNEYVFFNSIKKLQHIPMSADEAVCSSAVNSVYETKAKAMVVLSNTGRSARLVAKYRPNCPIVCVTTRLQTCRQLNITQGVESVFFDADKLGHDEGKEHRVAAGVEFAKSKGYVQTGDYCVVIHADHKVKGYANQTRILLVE
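ATP generated from ADP (0.1 mM) and PEP (0.5 mM) by 0.1 nM LmPK over 1 h at room temperature (pH 7.2 imidazole buffer) was detected by coupled luciferase luminescence. Values were normalized to uninhibited and no-enzyme wells.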
TbPYK inhibitor: qHTS of Trypanosoma Brucei Inhibitors; pyruvate kinase (Trypanosoma brucei), Q57TT1; 410,000 tested, 0.12% active; TbPYK enzyme, Kinase-Glo Plus ATP luminescence, 45 min; Potency, µM (doses to about 76.8 µM), hits mostly inhibitors; note: nearly all actives have a fitted effect of over 50% in size
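Screened from lowest to highest concentration, compounds were pinned into TbPYK/substrate mixtures, and ADP (130 uM final) was added. Plates sat at room temperature for 45 min prior to Kinase-Glo Plus detection by luminescence.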
NS1 inh: qHTS Assay for Inhibitors of Influenza NS1 Protein Function; 270,000 tested, 0.4% active; Potency, µM (titrated, usually from 46.1 µM); calls by dose curve; note: actives are rising curves; nearly all actives have a fitted effect of over 50% in size
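A cell-based growth assay was used: compounds that relieve NS1-induced slow growth of budding yeast raise OD600. Assay medium was yeast nitrogen base with ammonium sulphate and -URA supplement, pH 6.0, with 2% galactose.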
AMA1 RON2 block: qHTS for Inhibitors of AMA1-RON; Towards Development of Antimalarial Drug Lead: Primary Screen. Plasmodium falciparum AMA1 (3D7) - RON2 peptide interaction. AlphaScreen AMA1-biotinylated RON2 peptide binding. Potency, µM (highest dose often 58.2 µM), hits mostly inhibitors. 360,000 tested, 0.2% active. AID 720542, 2013; note: nearly all actives have a fitted effect of over 45% in size
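AMA1 (3D7) with his tag at 25 nM final met compounds first, then biotinylated RON2 peptide at 25 nM; detection used donor plus acceptor beads, 10 µg/mL apiece, read by AlphaScreen after 30 min at room temperature.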
RE007 growth inh: qHTS Assay for Inhibitors of the HIV-1 protein Vpr | S. pombe RE007 Vpr strain, BacTiter-Glo ATP luminescence, 24 h | 360,000 tested, 0.21% active | Potency, µM (highest dose often 92.2 µM), most hits filed as inhibitors | AID 651644, 2012; active = well fitted falling curve with a large enough effect; inconclusive = small, poorly fitted or top-dose-only effect; inactive = no such curve, though single readings can be large or run the other way; note: nearly all actives have a fitted effect of over 50% in size
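Fission yeast strain RE007, carrying one chromosomally integrated HIV-1 vpr copy, was seeded at OD 0.01 in PMG+AL medium with 23 nL pinned compound. After 24 h at 30 °C and 99% humidity, viability was read by BacTiter-Glo luminescence.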
Numbers stand for hits; 0 = inactive; ? = inconclusive; - = no result shown; [ ] = remark or other dose. Unless noted, calls come from the whole dose curve; as a rule, active = well fitted curve in the direction sought with a large enough effect; inconclusive = small, poorly fitted or top-dose-only effect, or another doubt; inactive = no such curve, though single readings can be large; an effect the other way counts as inactive or inconclusive.

SMILES	LmPK inh	TbPYK inhibitor	NS1 inh	AMA1 RON2 block	RE007 growth inh
O=C1CC(N2CCCCC2)C(=O)N1c1ccccc1 (stereo unspecified)	0	0	0	0	40µM
O=[N+]([O-])c1ccc(N2CCN(Cc3ccccc3)CC2)c2c1no[n+]2[O-]	-	0	-	22µM	?
O=S(=O)(NCc1cc(-c2ccccc2Cl)no1)c1ccc(Cl)cc1	0	?	0	0	31.6µM
O=C(O)c1ccccc1SC1CC(=O)N(c2ccccc2)C1=O (stereo unspecified)	0	0	0	0	10µM
CO[C@@H]1[C@@H]([C@H](C)[C@@H]2O[C@@]3(CC[C@@](C)([C@H]4CC[C@@](C)([C@H]5O[C@H]([C@H]6O[C@](C)(O)[C@H](C)C[C@@H]6C)C[C@H]5O[C@H]5C[C@@H](OC)[C@H](OC)[C@@H](C)O5)O4)O3)C[C@@H](O)[C@@H]2C)O[C@@](O)(CC(=O)O)[C@H](C)[C@H]1OC	-	0	-	-	-
CCOc1ccc(-c2csc(NC(=O)C3CCCO3)n2)cc1 (stereo unspecified)	0	0	0	0	0
O=C(Nc1nc(-c2ccc(Cl)cc2Cl)cs1)C1CCCO1 (stereo unspecified)	0	0	0	0	16µM
CCCOc1ccc(C(=O)CCN2CCCCC2)cc1	0	0	0	0	17.8µM
O=C1CC(N2CCSCC2)C(=O)N1c1cccc(Br)c1 (stereo unspecified)	0	0	-	0	32µM
COC(=O)c1ccc2[nH]c3c(c2c1)CC(C)CC3 (stereo unspecified)	0	0	0	0	0
CC12CC3CC(C)(C1)CC(C(=O)NC1=NCCS1)(C3)C2	0	0	0	0	5.6µM
CC(=O)Nc1ccc(NC(=O)/C=C/c2ccc3c(c2)OCO3)cc1	0	0	0	0	0
O=C(COc1ccc(F)cc1)Nc1ccccc1C(=O)OCc1cc(=O)n2nc(C3CC3)sc2n1	-	0	-	-	-
O=c1/c(=C/c2ccccn2)sc2nc3ccccc3n12	?	0	0	0	0
CCOc1ccc(CN(CCC#N)C(=S)NC(=O)c2ccccc2)cc1	?	0	0	0	0
N#C/C(=C1/SC[C@@H](c2ccc(Cl)cc2Cl)S1)n1ccnc1	-	0	-	-	-
CC#CCN1c2ccccc2[C@]23C[C@@H](C(=O)OC)N(C(=O)CC(C)C)C2=NC(C(=O)OC)=C(C(=O)OC)[C@H]13	0[11.5 µM]	-	-	-	-
O=C(/C=C/Nc1ccc(F)cc1F)c1ccco1	10µM	?	0	0	0
O=S(=O)(NCCO)c1cc[c]([Sb])cc1	-	-	0	-	-
Cc1ccc(C)c(-c2csc(NC(=O)C3=COCCO3)n2)c1	-	0	-	0	25.1µM
CCCCCCn1ccc(=N)cc1	0	0	0	0	0
COc1ccc(/C(C#N)=C/c2ccccn2)cc1	8.91µM	0	0	0	-
c1ccc(-c2noc(-c3ccc4ccccc4c3)n2)nc1	6.31µM	0	0	0	?
O=C(/C=C/c1ccco1)Nc1cccnc1Cl	15.8µM	?	0	0	0
c1ccc(C2=Nn3c(Cn4nnc5ccccc54)nnc3SC2)cc1	0	0	0	0	0
SMILES	LmPK inh	TbPYK inhibitor	NS1 inh	AMA1 RON2 block	RE007 growth inh
Cc1ccccc1NC(=S)NCc1ccc2c(c1)cc(C)n2C	0	0	?	0	0
O=C(O[C@H]1CN2CCC1CC2)N1CCc2ccccc2[C@@H]1c1ccccc1	-	0	-	-	-
O=[N+]([O-])c1cccc(-c2nc(-c3ccccn3)no2)c1	?	0	0	0	0
FC(F)(F)c1ccc(Cl)c(-n2c(Cc3cccs3)n[nH]c2=S)c1	8.9µM	?	?	0	0
S=c1[nH]cc(-c2ccccc2)n1-c1ccccc1Cl	?	0	0	0	0
O=S(=O)(NCCNC/C=C/c1ccc(Br)cc1)c1cccc2cnccc12	-	-	0	-	-
COc1ccc(C(=O)CCN2CCc3cc(OC)c(OC)cc3C2)cc1	0	0	0	0	25.1µM
CC[C@]1(O)C[C@H]2CN(CCc3c([nH]c4ccccc34)[C@@](C(=O)OC)(c3cc4c(cc3OC)N(C=O)[C@H]3[C@@](O)(C(=O)OC)[C@H](OC(C)=O)[C@]5(CC)C=CCN6CC[C@]43[C@@H]65)C2)C1	-	0	-	-	-
COc1ccc(N2CCN(Cc3cc4c(cc3Br)OCCO4)CC2)cc1	0	0	0	12.6µM	0
C[C@](N)(Cc1ccc(O)c(O)c1)C(=O)O	0	0	0	11µM	0[18.4 µM]
COCCNC(=O)c1ccc(Cn2c(=S)[nH]c3cc4c(cc3c2=O)OCO4)cc1	0	?	0	0	0
O=C(Nc1ccc(N2CCCCC2)cc1)c1ccccc1	3.55µM	0	0	0	?
CN(C)C(=O)c1ccc(N=Nc2c(O)c3ccccc3[nH]c2=O)cc1	-	0	-	0	18µM
O=C1CC(N2CC2)C(=O)N1c1ccccc1 (stereo unspecified)	-	0	-	0	0
N#Cc1ccc2sn(-c3ccccc3)c(=O)c2c1	-	3.98µM	-	0	7.94µM
C=C1CC[C@H](O)C/C1=C/C=C1\CCC[C@]2(C)[C@@H]([C@H](C)CCCC(C)(C)O)CC[C@@H]12	-	0	-	-	-
CC(=O)OCC(=O)C1CCC2C3CCC4=CC(=O)C=CC4(C)C3CCC12C (stereo unspecified)	-	0	-	0	0
Cc1ccccc1-c1cc2c(nn1)-c1ccccc1C2=O	5.01µM	0	0	0	0
CCOc1ccc(CN(C)Cc2cc(=O)oc3cc(C)c(Cl)cc23)cc1	0	0	0	0	0
Nc1cc(C(=O)O)c(N)c2c1C(=O)c1ccccc1C2=O	25µM	?	0	18µM	?
Cc1ccc(N/C=C/C(=O)c2cccs2)cc1	16µM	0	-	0	0
CCC(C)S(=O)(=O)c1oc(-c2cccs2)nc1S(=O)(=O)c1ccccc1 (stereo unspecified)	-	0	-	-	-
COc1cc(OC)c(OC)cc1/C=C1\CC(C)C/C(=C\c2cc(OC)c(OC)cc2OC)C1=O (stereo unspecified)	0	0	0	31.6µM	0
CC(=O)OC[C@]12CCC(C)=C[C@H]1O[C@@H]1[C@H](O)[C@@H](OC(C)=O)[C@@]2(C)[C@]12CO2	0	0	0	0	3.2µM
CCOc1ccc(C(=O)CCN2CCCCCC2)cc1	0	0	0	0	15.8µM
SMILES	LmPK inh	TbPYK inhibitor	NS1 inh	AMA1 RON2 block	RE007 growth inh
COc1ccc(OC)c(NC(=O)Cn2cnc3sc(C)c(S(=O)(=O)N4CCN(c5ccccc5OC)CC4)c3c2=O)c1	-	0	-	-	-
COc1cc2c(cc1O)CCN[C@@]21CS[C@H]2c3c(OC(C)=O)c(C)c4c(c3C(COC1=O)N1C2C2c3c(cc(C)c(OC)c3O)CC([C@@H]1O)N2C)OCO4 (stereo partly specified)	-	0	-	-	-
CC(C)OC(=O)OCOP(=O)(CO[C@H](C)Cn1cnc2c(N)ncnc21)OCOC(=O)OC(C)C	-	0	-	-	-
C[C@@H]1O[C@@]2(CS1)CN1CCC2CC1	-	0	-	-	-
Cc1ccccc1-n1c(Cc2cccs2)n[nH]c1=S	8.9µM	?	0	0	0
CCC(C(=O)O)C1OC(C(C)C(O)C(C)C(=O)C(CC)C2OC3(C=CC(O)C4(CCC(C)(C5CCC(O)(CC)C(C)O5)O4)O3)C(C)CC2C)C(C)CC1C (stereo unspecified)	-	0	-	-	-
